Among the data in PubChem BioAssay AID485346 (Sanford-Burnham Center for Chemical Genomics, 2010) are inhibition values, retold here.

Each structure is given as a SMILES string. Out of some 330,000 compounds screened, about 10,000 (3%) were called active. What follows is part of a selection rich in actives, with near analogues and random picks from the rest. A number with no mark means an inactive call.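 How the source made its calls: active means inhibition of at least 50% at 8 µM in the primary screen; inactive means the rest.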

Chain of Protein Mdm4 (Homo sapiens) + E3 ubiquitin-protein ligase Mdm2 (Homo sapiens) (O15151 whole entry, looked up): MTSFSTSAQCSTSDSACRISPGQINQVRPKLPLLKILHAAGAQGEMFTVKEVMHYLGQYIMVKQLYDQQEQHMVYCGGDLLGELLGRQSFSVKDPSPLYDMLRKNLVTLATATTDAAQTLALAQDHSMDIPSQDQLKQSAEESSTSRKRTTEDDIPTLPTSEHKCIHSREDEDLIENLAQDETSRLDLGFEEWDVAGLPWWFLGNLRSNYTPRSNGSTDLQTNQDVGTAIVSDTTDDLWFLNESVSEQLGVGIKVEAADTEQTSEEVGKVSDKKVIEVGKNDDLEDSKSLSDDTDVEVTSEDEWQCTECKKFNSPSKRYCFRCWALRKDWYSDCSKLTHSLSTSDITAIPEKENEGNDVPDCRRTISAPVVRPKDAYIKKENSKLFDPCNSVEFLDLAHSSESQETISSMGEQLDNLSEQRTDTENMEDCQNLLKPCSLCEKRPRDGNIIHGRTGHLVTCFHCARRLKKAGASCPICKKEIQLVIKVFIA
Chain of Protein Mdm4 (Homo sapiens) + E3 ubiquitin-protein ligase Mdm2 (Homo sapiens) (Q00987 whole entry, looked up): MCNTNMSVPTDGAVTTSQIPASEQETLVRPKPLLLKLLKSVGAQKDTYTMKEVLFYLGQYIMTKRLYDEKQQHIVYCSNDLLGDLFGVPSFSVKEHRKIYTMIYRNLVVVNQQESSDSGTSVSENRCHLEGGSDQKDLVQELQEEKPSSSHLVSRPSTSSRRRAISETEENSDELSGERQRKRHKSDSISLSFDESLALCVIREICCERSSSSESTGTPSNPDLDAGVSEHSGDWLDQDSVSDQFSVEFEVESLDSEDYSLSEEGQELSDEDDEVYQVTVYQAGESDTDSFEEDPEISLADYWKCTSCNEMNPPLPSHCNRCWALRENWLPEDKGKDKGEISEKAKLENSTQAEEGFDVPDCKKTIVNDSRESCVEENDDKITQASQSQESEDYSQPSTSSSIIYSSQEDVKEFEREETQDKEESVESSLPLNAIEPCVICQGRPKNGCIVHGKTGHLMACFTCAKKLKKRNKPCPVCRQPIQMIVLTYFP

This assay addresses Protein Mdm4 (Homo sapiens) + E3 ubiquitin-protein ligase Mdm2 (Homo sapiens) (UniProt O15151+Q00987). Description: disruptors of Mdm2/MdmX RING complex – cell-based, luminescence, split luciferase, SaOS-2, uHTS, primary screen (AID 485346). The settings on record: SaOS-2 split-luciferase Mdm2/MdmX complementation, at 8 µM, active compounds read high.
Regarding `Cc1ccsc1C(=O)OCC(=O)c1cc(C)n(CC2CCCO2)c1C` (stereo not drawn), the inhibition was 94.1% (active).
Next, `CCn1nc(C(=O)NNC(=O)C2CSC3(C)CCC(=O)N23)c2ccccc2c1=O` (stereo not drawn): 25.6%.
Next, `CCc1ccccc1NC(=O)CN(c1ccc(OC)cc1OC)S(=O)(=O)c1ccccc1[N+](=O)[O-]`: 18.2%.
Next, `O=C(c1cccs1)N(Cc1cc2ccccc2[nH]c1=O)CC1CCCO1` (stereo not drawn): -37.5%.
As to `O=C(C1CC1)N1N=C(c2ccc(Br)cc2)CC1(O)C(F)(F)F` (stereo not drawn), the inhibition was -5.88%.
Next, `CCN(CC)c1ccc(C(=O)c2cnc(/N=C/N(C)C)s2)cc1`: -23.2%.
Next, `COc1ccc(C(C(=O)NC2CCCCC2)N(C(=O)CCl)c2ccccc2Cl)cc1` (stereo not drawn): 92% (active); `CC1CCN(C(=O)c2cccc(S(=O)(=O)N3CCCc4ccccc43)c2)CC1`: 16.9%.
Next, `COc1ccc(-c2sc3ccccc3c2-c2ccc(OCCN3CCOCC3)cc2)cc1`: 28.3%; `COc1cc2[nH]c(=S)n(Cc3ccc(F)cc3)c(=O)c2cc1OC`: 81.3% (active); `COC1=C(N2CCOCC2)C(=O)c2ccccc2C1=O`: 17.1%.
In the case of `O=C1CC(Cc2ccc(Cl)cc2)C(=O)N1c1cc(Cl)ccn1` (stereo not drawn), the inhibition is -4.34%.
As for `CCC(C)(C(=O)Nc1ccccc1C)N(C(=O)CNC(C)=O)c1ccc(C)cc1` (stereo not drawn), the inhibition is -5.46%.
Next, `Cc1cccc(C(=O)Nc2ccc(CC(=O)O)cc2)c1`: -7.55%.
Next, `COC(=O)C1=C(Nc2ccc(OC)cc2)C=C(C)C(C(=O)OC)C1c1ccc(C)cc1` (stereo not drawn): 19.4%; `COc1ccc(/C=C2\SC(=S)N(CCC(=O)Nc3ccccn3)C2=O)cc1OC`: 76.7% (active); `Cc1nc(Nc2ccccc2F)c2nnn(Cc3ccccc3Cl)c2n1`: 4.88%.
Next, `Cc1ccccc1-c1ccc(Nc2ccc(C(=O)N3CCOCC3)cc2)nn1`: 0.851%; `O=C(CCN1C(=O)c2ccccc2C1=O)NNC(=O)c1ccc(Cl)cc1Cl`: -2.94%.
As for `COC(=O)[C@@H]1C[C@@]2(O)[C@H](O)[C@H](O)[C@H](O)C[C@H]2N1Cc1ccc(C)s1`, the inhibition was 7.36%.
On to `O=C(CCC(=O)N1CCCC1)Nc1ccc([N+](=O)[O-])cc1`, for which the inhibition is 8.85%.
In the case of `Cn1cc(S(=O)(=O)NC(c2ccccc2)c2ccccc2)c(=O)n(C)c1=O`, the inhibition was 7.36%.
Consider `CN(c1ccc2nc3ccccc3c(=O)n2n1)C1CCCCC1`, for which the inhibition was 90.5% (active).
Next, `O=C(CCl)NNc1nc(-c2ccccc2)c2cc(Cl)ccc2n1`: 19.7%; `COc1ccc(C#Cc2c(-c3ccc(OC)cc3)oc3ccc(-c4ccc5c(c4)OCO5)cc23)cc1`: -2.23%.
Next, `Cc1ccc(S(=O)(=O)N(CC(=O)N/N=C/c2ccc(F)cc2)c2cccc3cccnc23)cc1`: 4.5%; `Cc1cc(C)n(CCNCc2c(C(=O)N3C[C@@H](C)O[C@@H](C)C3)nc3ccc(Cl)cn23)n1`: 6.66%.
Next, `CC(Oc1cccc(Cl)c1)C(=O)NC1CC(C)(C)NC(C)(C)C1` (stereo not drawn): 12.5%; `Oc1ccc(Br)cc1/C=N/Nc1ccccn1`: 84.7% (active).
In the case of `CCN(C(=O)COC(=O)c1c(NC(C)=O)sc(C)c1C)C1CCS(=O)(=O)C1` (stereo not drawn), the inhibition is 13.7%.
On to `CCCc1cc(=O)[nH]c(SCC(=O)Nc2ccc(C(=O)Nc3ccccc3OC)cc2)n1`, for which the inhibition is 21.4%.
For `N/C(=N\OC(=O)Cc1ccccc1[N+](=O)[O-])c1ccc(Br)cc1`, the inhibition was -0.461%.
Regarding `COc1cc2cc(C(=O)N/N=C/c3cccc(OC)c3OC)[nH]c2cc1OC`, the inhibition was -21.6%.
Next, `CCc1ccccc1NC(=O)c1ccc2snnc2c1`: 25.3%.
Regarding `CSCC[C@H](NC(=O)NC1CCCC1)C(=O)O`, the inhibition was -12.4%.
Next, `O=S(=O)(Nc1cc(Cl)ccc1N1CCOCC1)c1ccccc1Cl`: 1.14%; `CN1CCN(c2ccc(S(=O)(=O)N3CCCCC3)cc2NC(=O)Cc2ccccc2F)CC1`: 9.14%.
Next, `O=C(CN1CCCCCC1)NCCN1C(=O)S/C(=C\c2ccccc2Cl)C1=O`: 3.22%; `COc1c(N2CCN(C(=S)Nc3ccccc3F)C(C)C2)c(F)cc2c(=O)c(C(=O)O)cn(C3CC3)c12` (stereo not drawn): -14.1%; `CS(=O)(=O)N(CC(O)Cn1c2ccccc2c2ccccc21)c1cccc2ccccc12` (stereo not drawn): 64.1% (active).
Next, `CCn1c(O)c(N=NC(=O)c2cccc(S(=O)(=O)N3CCCCC3)c2)c2ccccc21`: 51% (active); `Nc1nnnn1CC(=O)N/N=C/c1ccc(-c2cccc(Cl)c2)o1`: 0.676%; `O=c1[nH]c(NCCO)nnc1Cc1ccc(Cl)cc1`: 16.8%.
As to `COc1ccc(-c2nn(C)c(=O)c3ccccc23)cc1NC(=O)COc1ccccc1`, the inhibition was 70.8% (active).
Turning to `COc1ccc(Br)c2c1C(=O)CC2`, the inhibition is 7.81%.
Regarding `COCC1CCN(C(=O)C2CCC(=O)N(CC3CCCCC3)C2)CC1` (stereo not drawn), the inhibition is -3.42%.
Next, `CSc1nc(-c2ccccc2)nc(C(Cl)Cl)n1`: 101% (active); `COc1cc(C(=O)Nc2cc(C(F)(F)F)ccc2N2CCOCC2)ccc1O`: 15.4%.
Next, `O=C(CN1CCCCC1)NC(=O)Nc1ccccc1F`: 12.7%; `COc1ccccc1C(=O)N1C(CC(=O)Nc2ccccc2C)C(=O)NC2CCCCC21` (stereo not drawn): 10.2%.
`Cc1ccccc1NC(=O)NNC(=O)OC(C)(C)C`: the inhibition was 20.7%.
Next, `CCOc1cc(NC(=O)c2ccco2)c(OCC)cc1NC(=O)COc1ccccc1`: 55.2% (active); `CC(C)NC(=O)c1ccccc1S(=O)c1ccccc1C#N` (stereo not drawn): -7.43%; `O=C(CSc1nncn1-c1cccnc1)N1CCOCC1`: -14.1%.
Turning to `Cc1ccc(C(=O)/C=C/Nc2ccc(S(=O)(=O)Nc3onc(C)c3C)cc2)cc1`, the inhibition is 0.513%.
Next, `Cn1cc([N+](=O)[O-])c(C(=O)Nc2cnn(Cc3ccc(F)cc3)c2)n1`: 61.3% (active); `CCOc1ccc(CN2CCN(Cc3ccc4cc(F)ccc4n3)CC2CCO)cc1` (stereo not drawn): -16.3%.
Next, `Cc1ccc(S(=O)(=O)N2C[C@@H]3CCCC[C@@H]3[C@@H](C)[C@H]2c2cn(Cc3ccccc3)c3ccc(F)cc23)cc1`: 30%.

What is called inhibition is the change of the read-out against control, counted positive when it falls.
